# Measurements reported in PubChem BioAssay AID595 (National Center for Advancing Translational Sciences (NCATS), 2007).
# Screen size: about 71,000 compounds; about 310 (0.44%) were called active. Not shown: some 5% with an inconclusive outcome. The list comes from a sample in which actives are over-represented; it also holds similar structures and randomly drawn compounds. A call without a number means that no potency is given here. Unmarked numbers belong to inactive results. The call rests on the fitted dose curve; in most records, active means well fitted curve in either direction with a large enough effect; inconclusive means small, poorly fitted or top-dose-only effect, or another doubt; inactive means flat fitted curve, though single readings scatter.
# Tested on: Hsp90 C-terminal peptide / TPR2A (Hop) interaction, human
# Test: qHTS Assay for Disrupters of an Hsp90 Co-Chaperone Interaction
# Conditions: AlphaScreen TPR2A-His6 binding biotin-Hsp90 C-terminal peptide; series mostly up to 57 µM
# Potency means the concentration at half of the fitted maximal effect.
SMILES,"activity change, negative = inhibition",Potency
O=c1c(CCc2ccccc2)nc2cncnc2n1C1CC1,inactive,–
Cc1cnc(CNc2ncncc2-c2ccccc2Cl)cn1,inactive,–
O=C(Nc1c2c(nn1-c1ccc(F)cc1)CS(=O)C2)C12CC3CC(CC(C3)C1)C2 (configuration not stated),inactive,–
O=C(Nc1ccc(NC(=O)c2cccs2)cn1)c1ccco1,inactive,–
CC1=C(C(=O)Nc2ccc(Cl)cc2)C(c2ccco2)NC(=O)N1 (configuration not stated),inactive,–
O=C(O)c1cccc(S(=O)(=O)NCCO)c1,-3.23% [at 11 µM],–
c1cncc(CNc2ccnc(-c3ccc4c(c3)OCO4)n2)c1,inactive,–
COc1cccc(N(CC(=O)Nc2cccc(F)c2)S(C)(=O)=O)c1,inactive,–
O=C(c1cccnc1NCc1ccccc1)N1CCOCC1,inactive,–
Clc1ccc(C(c2ccc(Cl)cc2)n2cc[n+](C[C@@H](OCc3ccc(Cl)cc3Cl)c3ccc(Cl)cc3Cl)c2)cc1,inactive,–
OC(CCl)CCl,inactive,–
O=C(c1ccco1)N1CCC2(CC1)CCN(c1ncccn1)CC2,inactive,–
COc1ccccc1-c1nc(NCc2cccs2)c2ccccc2n1,inactive,–
CN1CCN(c2cc(=O)n(-c3ccc(Cl)cc3)c(=O)[nH]2)CC1,inactive,–
c1ccc2c(c1)-c1ccccc1C2N1CC2CCC(CC2)C1,2.37% [at 11 µM],–
CN1C(=O)C[C@H](c2ccccc2)C1=O,inactive,–
CC(NC(=O)c1ccco1)C(=O)Nc1nc(-c2ccccn2)cs1 (configuration not stated),–,10 µM (active)
c1ccc(CNc2ncncc2-c2cccnc2)cc1,inactive,–
O=C(c1cccc2ccccc12)N1CCN(c2ccccc2F)CC1,inactive,–
Cn1c(=O)c(-c2ccccc2)nc2cnc(N3CCNCC3)nc21,inactive,–
CS(=O)(=O)Nc1cccc(-c2cncnc2Nc2ccccc2)c1,inactive,–
COc1ccc2oc(=O)c(C(=O)N3CCN(c4ccccc4F)CC3)cc2c1,inactive,–
Cc1ccc2[nH]c(=O)c(-c3nc4c(C)cccn4c3NCc3ccco3)cc2c1,inactive,–
COc1ccc(-c2[nH]nc3c2C(c2ccncc2)C(C#N)=C(N)O3)cc1 (configuration not stated),inactive,–
COC(=O)[C@@]1(Cc2ccccc2)[C@H]2c3cc(C(=O)N(C)C)n(CCSCCO)c3C[C@H]2CN1C(=O)c1ccccc1,inactive,–
COC(=O)C1(C)C=CCN1C(=O)c1ccccc1 (configuration not stated),inactive,–
CC(C)c1cc(CN(C)C)c(O)c(C(C)(C)C)c1,1.81% [at 11 µM],–
